According to the supplement of paper PMC8728848:
The full list was thinned out, with the strongest signals kept by preference.

Legend:
Assay in all cases: glycan array binding signal (z-score within array); higher = stronger binding
Settings in all cases: glycan notation: IUPAC condensed, linker removed
[1] = target: Fuc(a1-2)Gal(b1-3)GalNAc(b1-3)Gal(a1-4)Gal(b1-4)Glc
In short: (§1)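 Glycan array binding is given as a within-array Z-score, which can be read as non-binding when negative. The arrays, 3228 of them, came from the Consortium for Functional Glycomics database and were retained only where the protein sequence was available. Z-scores were averaged across arrays of the same protein sequence at different concentrations or buffers and across linkers.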

[2] = target: Fuc(a1-2)Gal(b1-3)[Fuc(a1-4)]GlcNAc
In short: as §1

[3] = target: Fuc(a1-2)Gal(b1-4)[Fuc(a1-3)]GlcNAc
In short: as §1

[4] = target: Fuc(a1-2)Gal(b1-4)[Fuc(a1-3)]GlcNAc(b1-2)Man(a1-3)[Fuc(a1-2)Gal(b1-4)[Fuc(a1-3)]GlcNAc(b1-2)Man(a1-6)]Man(b1-4)GlcNAc(b1-4)[Fuc(a1-6)]GlcNAc
In short: as §1

[5] = target: Fuc(a1-2)Gal(b1-4)[Fuc(a1-3)]GlcNAc(b1-3)Gal(b1-4)[Fuc(a1-3)]GlcNAc
In short: as §1

[6] = target: Fuc(a1-2)Gal(b1-4)[Fuc(a1-3)]GlcNAc(b1-3)Gal(b1-4)[Fuc(a1-3)]GlcNAc(b1-3)Gal(b1-4)[Fuc(a1-3)]GlcNAc
In short: as §1

[7] = target: Fuc(a1-2)[Gal(a1-3)]Gal(b1-3)GlcNAc
In short: as §1

[8] = target: Fuc(a1-2)[Gal(a1-3)]Gal(b1-4)Glc
In short: as §1

[9] = target: Fuc(a1-2)[Gal(a1-3)]Gal(b1-4)GlcNAc
In short: as §1

[10] = target: Fuc(a1-2)[Gal(a1-3)]Gal(b1-4)GlcNAc(b1-2)Man(a1-3)[Fuc(a1-2)[Gal(a1-3)]Gal(b1-4)GlcNAc(b1-2)Man(a1-6)]Man(b1-4)GlcNAc(b1-4)GlcNAc
In short: as §1

[11] = target: Fuc(a1-2)[Gal(a1-3)]Gal(b1-4)[Fuc(a1-3)]GlcNAc
In short: as §1

[12] = target: Fuc(a1-2)[GalNAc(a1-3)]Gal(b1-3)GalNAc(b1-3)Gal(a1-4)Gal(b1-4)Glc
In short: as §1

[13] = target: Fuc(a1-2)[GalNAc(a1-3)]Gal(b1-4)GlcNAc(b1-2)Man
In short: as §1

[14] = target: Fuc(a1-2)[GalNAc(a1-3)]Gal(b1-4)GlcNAc(b1-3)Gal(b1-4)GlcNAc
In short: as §1

[15] = target: Fuc(a1-4)GlcNAc
In short: as §1

[16] = target: Fuc(b1-3)GlcNAc
In short: as §1

[17] = target: Gal(a1-3)Gal(b1-3)GlcNAc(b1-6)GalNAc
In short: as §1

[18] = target: Gal(a1-3)Gal(b1-4)Glc
In short: as §1

[19] = target: Gal(a1-3)Gal(b1-4)GlcNAc
In short: as §1

[20] = target: Gal(a1-3)Gal(b1-4)[Fuc(a1-3)]GlcNAc
In short: as §1

[21] = target: Gal(a1-4)Gal(b1-4)GlcNAc(b1-2)Man(a1-3)[Gal(a1-4)Gal(b1-4)GlcNAc(b1-2)Man(a1-6)]Man(b1-4)GlcNAc(b1-4)GlcNAc
In short: as §1

[22] = target: Gal(b1-3)[Neu5Ac(b2-6)]GalNAc
In short: as §1

[23] = target: Gal(b1-4)Gal
In short: as §1

[24] = target: Gal(b1-4)GlcNAc(b1-2)Man(a1-3)Man(b1-4)GlcNAc(b1-4)GlcNAc
In short: as §1

[25] = target: Gal(b1-4)GlcNAc(b1-3)Gal(b1-4)GlcNAc(b1-3)Gal(b1-4)GlcNAc(b1-3)Gal(b1-4)GlcNAc(b1-3)Gal(b1-4)GlcNAc(b1-2)Man(a1-3)[Gal(b1-4)GlcNAc(b1-3)Gal(b1-4)GlcNAc(b1-3)Gal(b1-4)GlcNAc(b1-3)Gal(b1-4)GlcNAc(b1-3)Gal(b1-4)GlcNAc(b1-2)Man(a1-6)]Man(b1-4)GlcNAc(b1-4)[Fuc(a1-6)]GlcNAc
In short: as §1

[26] = target: Gal(b1-4)GlcNAc(b1-3)[GlcNAc(b1-6)]Gal(b1-4)GlcNAc
In short: as §1

[27] = target: Gal(b1-4)GlcNAc(b1-6)GalNAc
In short: as §1

[28] = target: GalNAc(b1-3)Gal
In short: as §1

[29] = target: GalNAc(b1-6)GalNAc
In short: as §1

[30] = target: Glc(a1-6)Glc(a1-6)Glc
In short: as §1

[31] = target: GlcNAc(a1-4)Gal(b1-4)GalNAc
In short: as §1

[32] = target: GlcNAc(b1-3)Gal(b1-4)GlcNAc(b1-2)Man(a1-3)[GlcNAc(b1-3)Gal(b1-4)GlcNAc(b1-2)Man(a1-6)]Man(b1-4)GlcNAc(b1-4)GlcNAc
In short: as §1

[33] = target: GlcNAc(b1-4)Gal(b1-4)GlcNAc
In short: as §1

[34] = target: GlcNAc(b1-4)GlcNAc(b1-4)GlcNAc
In short: as §1

[35] = target: Kdn(a2-3)Gal(b1-4)GlcNAc
In short: as §1

[36] = target: Man(a1-3)[Man(a1-6)]Man(a1-6)[Man(a1-3)]Man
In short: as §1

[37] = target: Neu5Ac(a2-3)Gal(b1-3)GalNAc(b1-3)Gal(a1-4)Gal(b1-4)Glc
In short: as §1

[38] = target: Neu5Ac(a2-3)Gal(b1-3)GlcNAc6S
In short: as §1

[39] = target: Neu5Ac(a2-3)Gal(b1-3)[Neu5Ac(a2-6)]GalNAc
In short: as §1

[40] = target: Neu5Ac(a2-3)Gal(b1-4)GlcNAc(b1-2)Man(a1-3)[GlcNAc(b1-4)][Neu5Ac(a2-3)Gal(b1-4)GlcNAc(b1-2)Man(a1-6)]Man(b1-4)GlcNAc(b1-4)GlcNAc
In short: as §1

[41] = target: Neu5Ac(a2-3)Gal(b1-4)GlcNAc(b1-3)Gal(b1-4)GlcNAc
In short: as §1

[42] = target: Neu5Ac(a2-3)Gal(b1-4)GlcNAc(b1-6)[Gal(b1-3)]GalNAc
In short: as §1

[43] = target: Neu5Ac(a2-3)Gal(b1-4)GlcNAc(b1-6)[Neu5Ac(a2-3)Gal(b1-3)]GalNAc
In short: as §1

[44] = target: Neu5Ac(a2-3)[GalNAc(b1-4)]Gal(b1-4)Glc
In short: as §1

[45] = target: Neu5Ac(a2-3)[Neu5Ac(a2-6)]GalNAc
In short: as §1

[46] = target: Neu5Ac(a2-6)Gal(b1-4)GlcNAc(b1-2)[Neu5Ac(a2-6)Gal(b1-4)GlcNAc(b1-4)]Man(a1-3)[GlcNAc(b1-4)][Neu5Ac(a2-6)Gal(b1-4)GlcNAc(b1-4)Man(a1-6)]Man(b1-4)GlcNAc(b1-4)GlcNAc
In short: as §1

[47] = target: Neu5Ac(a2-6)Gal(b1-4)GlcNAc(b1-6)GalNAc
In short: as §1

[48] = target: Neu5Gc(a2-8)Neu5Ac(a2-3)Gal(b1-4)GlcNAc
In short: as §1

B1: PLU (Photorhabdus luminiscence) (protein)
chain: HHHHHHENLYFQSSIVFASIDPRSNPLQTSSQNYVDIPGLKLDVSKYSNSPCLTALITLNIPTPYASGNNFPGGNFAIVTDQGEQLAYGGFTYSSKIPENSGRMPFTLVARYSLASNVSTIKAQWSNIRGSTVHIDSYASISAVIQCNQLV
glycan array binding signal (z-score) [1]: -0.183 | glycan array binding signal (z-score) [2]: 5.25 | glycan array binding signal (z-score) [3]: 3.55 | glycan array binding signal (z-score) [4]: 0.621 | glycan array binding signal (z-score) [5]: 3.58 | glycan array binding signal (z-score) [6]: 5.21 | glycan array binding signal (z-score) [7]: 4.43 | glycan array binding signal (z-score) [8]: 3.43 | glycan array binding signal (z-score) [9]: 3.83 | glycan array binding signal (z-score) [10]: 3.78 | glycan array binding signal (z-score) [11]: 5.59 | glycan array binding signal (z-score) [12]: -0.33 | glycan array binding signal (z-score) [13]: 3.66 | glycan array binding signal (z-score) [14]: 11.7 | glycan array binding signal (z-score) [15]: 0.546 | glycan array binding signal (z-score) [16]: -0.329 | glycan array binding signal (z-score) [17]: -0.253 | glycan array binding signal (z-score) [18]: -0.284 | glycan array binding signal (z-score) [19]: -0.298 | glycan array binding signal (z-score) [20]: -0.21 | glycan array binding signal (z-score) [21]: -0.137 | glycan array binding signal (z-score) [22]: -0.298 | glycan array binding signal (z-score) [23]: -0.25 | glycan array binding signal (z-score) [24]: -0.227 | glycan array binding signal (z-score) [25]: -0.211 | glycan array binding signal (z-score) [26]: -0.329 | glycan array binding signal (z-score) [27]: -0.243 | glycan array binding signal (z-score) [28]: -0.24 | glycan array binding signal (z-score) [29]: -0.216 | glycan array binding signal (z-score) [30]: -0.299 | glycan array binding signal (z-score) [31]: -0.301 | glycan array binding signal (z-score) [32]: -0.212 | glycan array binding signal (z-score) [33]: -0.134 | glycan array binding signal (z-score) [34]: -0.336 | glycan array binding signal (z-score) [35]: -0.224 | glycan array binding signal (z-score) [36]: -0.093 | glycan array binding signal (z-score) [37]: -0.254 | glycan array binding signal (z-score) [38]: -0.277 | glycan array binding signal (z-score) [39]: -0.203 | glycan array binding signal (z-score) [40]: -0.251 | glycan array binding signal (z-score) [41]: -0.256 | glycan array binding signal (z-score) [42]: -0.144 | glycan array binding signal (z-score) [43]: -0.34 | glycan array binding signal (z-score) [44]: -0.324 | glycan array binding signal (z-score) [45]: -0.281 | glycan array binding signal (z-score) [46]: -0.267 | glycan array binding signal (z-score) [47]: -0.292 | glycan array binding signal (z-score) [48]: -0.285
